# Screens deposited in PubChem by National Center for Advancing Translational Sciences (NCATS).
# Nrf2 ARE act = activators of Nrf2 (ARE) signaling | hit rate 0.31% among 410,000 | AREc32 ARE-luciferase reporter (MCF7-derived line), luminescence, 24 h | Potency, µM (highest dose often 46.1 µM), for inactives: at the top dose activation, most hits filed as activators; further: % of control where 0% means no effect; nearly all actives have a fitted effect of over 65% in size
#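 Each well held 1000 AREc32 cells, which were incubated with compound for 24 hr at 37 deg C after overnight attachment, and ARE reporter activity was quantified by firefly luciferase luminescence.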
# A549 viability = counter-screen for Nrf2 inhibitors: cytotoxicity in A549 cells; A549 ARE-Fluc cells, CellTiter-Fluor viability, 18-24 h; Potency, µM (titrated, usually from 46 µM), for inactives: at the highest dose activity change, negative = cytotoxicity, actives largely listed as inhibitors; hit rate 0.16% among 390,000; AID 504648; further: on the % scale 0 is the no-effect control and ±100 the full control effect
#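 A549 ARE-Fluc cells in 5% FBS OPTI-MEM, 5000 cells/well, rested 2 h then exposed to compounds in concentration-response for 18-24 h at 37 °C. Viability by CellTiter-Fluor fluorescence (Ex 405/Em 525) after 30 min; luciferase luminescence (BugLite, 15 min, RT) read afterwards.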
# S2 tox = cell viability loss in ATXN counter-screen | S2 cells (HEK-293 line with an ATXN2-luciferase reporter) viability, CellTiter-Fluor protease fluorescence, 24 h | Potency, µM (titrated, usually from 56.7 µM), hits mostly cytotoxic | hit rate 0.49% among 400,000 | AID 651635; further: nearly all actives have a fitted effect of over 40% in size
# Nrf2 block = inhibitors of Nrf2 signaling; A549 ARE-Fluc reporter, luciferase luminescence, 18-24 h; Potency, µM (series often up to 46 µM), without a hit: at the top dose activity change, negative = inhibition, hits mostly inhibitors; hit rate 2.1% among 360,000; AID 504444; further: on the % scale 0 is the no-effect control and ±100 the full control effect; nearly all actives have a fitted effect of over 60% in size
#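 Two sequential reads on A549 ARE_Fluc cells exposed to compound for 18-24 h: a CellTiter-Fluor fluorescence read for viability, then a luciferase luminescence read for Nrf2/ARE activity.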
# ATXN2 expr inh = ATXN2 expression inhibition; AID 1745845; Potency, µM (titrated, usually from 57 µM), for inactives: at the highest dose activity change, negative = inhibition, most hits filed as inhibitors; HEK-293 ATXN2-luciferase reporter, luminescence, 24 h; hit rate 0.72% among 360,000; further: on the % scale 0 is the no-effect control and ±100 the full control effect; nearly all actives have a fitted effect of over 55% in size
#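 qHTS (up to 57 uM final) was run with 24 h compound exposure of reporter cells at 37 °C. Each well was multiplexed: SteadyGlo luminescence measured ATXN2-luciferase expression after a fluorogenic Gly-Phe-AFC viability readout (25 uM final).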
# Active calls of the source: *; i = inactive; ? = inconclusive; . = no result given; [ ] = remark or other dose. Shown are actives, neighbours in structure and some others; about 2.9% of the full set was active somewhere. The call rests on the fitted dose curve; in most records, active means well fitted curve in the direction sought with a large enough effect; inconclusive means small, poorly fitted or top-dose-only effect, or another doubt; inactive means no such curve, though single readings can be large; an effect the other way counts as inactive or inconclusive. Potency means the concentration at half of the fitted maximal effect.
SMILES,Nrf2 ARE act,A549 viability,S2 tox,Nrf2 block,ATXN2 expr inh
COC(=O)c1cc(Nc2nc3ccccc3nc2NS(=O)(=O)c2ccc(C)cc2)ccc1Cl,5.8%,-1.4%,i,15.2%,58.6%
Cc1ccc(SCC(Cc2ccccc2)N2CCN(C)CCC2=O)cc1 (configuration not stated),.,1.9%,.,22.6%,.
NC(N)=N/N=C/c1cc([N+](=O)[O-])ccc1O,0.4%[9.22 µM],?,?,-8.5%,-8.7%
CCOC(=O)c1cccc(NC(=O)CC2C(=O)N(c3ccc(OC)cc3)C(=O)N2C2CCCC2)c1 (configuration not stated),3.0%,1.4%,.,-11.9%,.
Cn1ncc2c(O/N=C(\N)c3ccc(C(F)(F)F)cc3)ncnc21,-3.6%,?,?,18.4µM*,.
O=C1CCCN1c1ccc(S(=O)(=O)NCCc2ccc(Cl)cc2)cc1,2.5%,8.8%,i,-17.0%,-14.4%
C[C@H](c1ccccc1)N1C[C@H](COCc2ccccc2)Oc2cc(N3CC[C@H](N(C)C)C3)ccc2S1(=O)=O,4.6%,.,15.8µM*,.,?
Cc1cc(F)ccc1NC(=O)CCS(=O)(=O)c1ccc2c(c1)CC(C)N2C(=O)C1CC1 (configuration not stated),-0.3%,-3.1%,.,-26.3%,.
N/C(=N\OC(=O)c1cccs1)c1cccc(Br)c1,11.2µM*,-0.6%,i,?,43.4%
Oc1ccc(N2CCN(Cc3ccc(OCCCN4CCCCC4)cc3)CC2)cc1,0.3%,?,?,13.3%,-22.1%
COc1cc(NS(=O)(=O)c2ccc(C)cc2)c2ncccc2c1,?,?,?,?,4.47µM*
CC(C)(C)OC(=O)N1CCCC1C(=O)NC1COC2CC(n3ccc(=O)[nH]c3=O)OC12 (configuration not stated),.,-2.6%,.,20.2%,.
CCOC(=O)CN1C(=O)c2cccnc2Oc2ccccc21,0.1%,-11.0%,.,1.7%,.
CCc1cccc(NC(=O)c2ccc3c(=O)n4nc(Nc5ccccc5OC)sc4nc3c2)c1,3.1%,6.6%,i,-1.0%,?
COc1cccc(C(=O)NC2=NC(c3ccccc3F)CC(=O)N2)c1 (configuration not stated),5.6%,6.3%,i,11.4%,11.7%
CCCCN(CCCC)S(=O)(=O)c1ccc(NC(=O)c2cccs2)cc1,3.9%,?,i,18.4µM*,-20.1%
O=c1[nH]c(CN2CCN(S(=O)(=O)/C=C/c3ccccc3)CC2)nc2cc(Cl)ccc12,0.4%,-20.0%,i,16.4µM*,-23.0%
Cn1ccc(C(=O)Nc2sc3c(c2C#N)CCC3)n1,6.4%,-0.8%,i,3.2%,-4.4%
Cc1ccc(NC(=O)c2ccc(=O)[nH]n2)cc1S(=O)(=O)Nc1ccc(SC(F)F)cc1,4.0%,-11.1%,i,20.6µM*,.
COc1ccccc1NC(=O)C(=O)N/N=C/c1cccs1,11.2µM*,7.8%,i,?,40.3%
Cc1ccccc1N(CC(=O)N/N=C/c1ccc(Cl)cc1)C(=O)c1ccccc1,0.6%,?,i,20.6µM*,-8.3%
O=S1(=O)N=C(OCc2ccccc2)c2ccccc21,.,8.7%,.,?,.
C=CCSC1=N/C(=C\C=C\c2ccco2)C(=O)S1,12.6µM*,-19.1%,i,-2.0%,-10.5%
COc1ccc(C(=O)NC(C)c2nc3ccccc3n2C)cc1OC (configuration not stated),-0.2%,-10.0%,i,-10.7%,-20.9%
O=[N+]([O-])c1ccc(Cl)c(C[n+]2cccc3ccccc32)c1,-1.5%,-14.8%,?,11.6µM*,.
SMILES,Nrf2 ARE act,A549 viability,S2 tox,Nrf2 block,ATXN2 expr inh
CNC(=S)N1CCN(c2nc(-c3ccc(Cl)cc3)cs2)CC1,-0.2%,-12.5%,i,18.4µM*,?
COc1ccc(NS(=O)(=O)c2c(C)cc(C)cc2C)cc1,-0.5%,?,i,20.6µM*,-8.7%
COC(=O)c1ccc(NC(=O)CCc2c(C)nc3c(c(C)nn3C(C)(C)C)c2C)cc1,-3.9%,-12.6%,i,?,12.9%
C[C@@H](c1ccccc1)N1C[C@H](COCc2ccccc2)Oc2cc(N3CC[C@@H](N(C)C)C3)ccc2S1(=O)=O,5.6%,.,22.4µM*,.,28.2µM*
CCC1C(=O)NCCN1Cc1ccc2c(c1)CN(Cc1cc(OC)c3c(c1)OCO3)CCO2 (configuration not stated),.,.,i,.,.
CCC1CCCCN1S(=O)(=O)c1ccc(NC(=O)c2ccncc2)cc1 (configuration not stated),-0.6%,-15.2%,?,8.2µM*,-32.4%
CC1(C)OC(=O)CC1C(=O)NCc1ccccc1 (configuration not stated),1.3%,7.0%,i,7.5%,-6.0%
O=C(Nc1cccc(Cl)c1)c1cc(-c2ccco2)on1,10.1%,-0.8%,i,5.3%,4.0%
CCOC(=O)c1ccccc1NC(=O)Cn1ncc2c1-c1ccccc1OC2,0.5%,-12.4%,i,-16.4%,7.2%
O=C(CSc1nnc(Cn2nnc3ccccc32)o1)Nc1cccc(Cl)c1,0.0%,-9.0%,i,15.3%,42.4%
CS(=O)(=O)c1ncc(Cl)c(C(=O)Nc2ccc3ccccc3c2)n1,-2.9%,?,20µM*,-11.5%,?
CCC(=O)N1c2ccccc2CC1C(=O)NCCCN1CCN(c2cc(C)ccc2C)CC1 (configuration not stated),0.6%,-29.3%,?,.,-8.4%
Cc1cc(C)cc(CN2CCOc3ccc(CN4CCC(O)(c5cccnc5)CC4)cc3C2)c1,.,.,i,.,.
Cc1ccc(Nc2ncnc3nc[nH]c23)cc1,.,-2.2%,.,?,.
CC1CCCN(C(=O)c2ccc3c(=O)n(Cc4ccc5c(c4)OCO5)c(=S)[nH]c3c2)C1 (configuration not stated),0.2%,-19.6%,i,25.9µM*,-12.2%
COC(=O)c1ccc(-c2ccc(C3C4C=CCC(C)C4C(=O)N3Cc3ccccc3)c(F)c2)cc1 (configuration not stated),.,-13.0%,.,10.3µM*,.
Clc1ccc2nnnc(-c3ccccc3)c2c1,-3.3%,?,?,?,15µM*
